The panel holds about 83,000 compounds, 20% with a hit somewhere; the sample as a whole holds those more often.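 Cell lines were cultured in 96-well plates, exposed to a single compound concentration, and assessed for percent growth 48 hours later.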 Activity calls are given as the source filed them. How the source made its calls: active means growth percent below 10; inactive means the rest.
tested on: HL-60(TB) leukemia; assay: NCI-60 one-dose screen, 48 h (100 = growth as untreated, 0 = no growth, -100 = all killed); conditions: 10 µM unless noted

Q: For `ClC1=C(Cl)C(Cl)=C(Cl)C1=C/C=C/c1ccccc1`, which growth is on record?
A: -45.5% (active)

Q: For `Cc1ccc(C23CCC(=O)N2CCc2cncn23)cc1` (stereo not given), which growth is on record?
A: 95.7% (inactive)

Q: `CN(N)c1nc2sc3c(c2c(=O)[nH]1)CCCC3` was tested. Which growth did it give?
A: 102% (inactive)

Q: `CC1(C)CC(=O)c2c(nc3ccc(Cl)cc3c2-c2ccccc2)C1` was tested. Which growth did it give?
A: 82.3% (inactive)

Q: With `NC1(C(=O)O)CSSC1` as the molecule, how does the growth read?
A: 4.59% (active)

Q: `CC(O)(c1ccccc1)C(c1ccccc1)C1CCCCN1` (stereo not given) was tested. Which growth did it give?
A: 78.9% (inactive)

Q: Which growth does the source give for `CN1C(=O)/C(=C/c2ccc(C(=O)Nc3ncc(Cc4cccc(Cl)c4)s3)cc2)SC1=S` here?
A: 88.2% (inactive)

Q: `COc1ccccc1-n1c(SCc2cc(OC)c(OC)c(OC)c2)nc2ccc(Cl)cc2c1=O` was tested. Which growth did it give?
A: -19.6% (active)

Q: Which growth does the source give for `COC12C=C/C(=C(/C(=O)OCCSc3ccnn3C)C(=O)CCCCCCCCC3(OC)C=C/C(=C(/C(=O)OCCSc4ccnn4C)C(=O)CCCCCCCC1)O3)O2` here?
A: -6.91% (active)

Q: With `CC(=O)OC[C@]12CC[C@@H](/C(C)=N/O)[C@@H]1[C@H]1CC[C@@H]3[C@@]4(C)CCCNC(C)(C)[C@@H]4CC[C@@]3(C)[C@]1(C)CC2` as the molecule, how does the growth read?
A: 37.7% (inactive)

Q: How did the growth turn out when `COc1ccc(C(=O)C(C#N)c2cc(OC)c(OC)c(OC)c2)cc1` (stereo not given) was run?
A: 96% (inactive)

Q: How did the growth turn out when `Cc1ccc(-n2nnc(C3=NCCc4c3[nH]c3ccc(Cl)cc43)c2C)cc1` was run?
A: 39.4% (inactive)

Q: `COC(=O)[C@H]1CCCN1C(=O)[C@H]1CCCN1C(=O)[C@H](Cc1c[nH]c2ccccc12)NC(=S)Nc1cc(C(F)(F)F)cc(C(F)(F)F)c1` was tested. Which growth did it give?
A: 53.4% (inactive)

Q: With `CCCCCCCCCCC(=O)CCCCCCCCCC` as the molecule, how does the growth read?
A: 95.4% (inactive)

Q: `COc1ccc(/C=C2\N=C(Nc3ccccc3)N(NC(=O)c3ccccn3)C2=O)cc1` was tested. Which growth did it give?
A: 97.7% (inactive)

Q: For `CCc1ccc(/C=C/c2ccc(O)c3ncccc23)[n+](C)c1`, which growth is on record?
A: 104% (inactive)

Q: How did the growth turn out when `COc1ccc(/C=C/c2ccc3ccccc3n2)c(OC)c1` was run?
A: 40.7% (inactive)

Q: `Nc1ccc(F)cc1F` was tested. Which growth did it give?
A: 97.9% (inactive)

Q: For `COCCOCCOCCOCCOc1ccc2c(c1)C(=O)c1nc3ncccc3c(=O)n1-2`, which growth is on record?
A: -64.6% (active)

Q: Which growth does the source give for `O=S(=O)(Nc1ccc(F)cc1F)c1ccc(-c2cnc(C3CC3)o2)cc1` here?
A: 1% (active)

Q: Which growth does the source give for `O=C1c2ccccc2C(=Cc2ccccc2)c2ccccc21` here?
A: -1.29% (active)

Q: With `COc1cc(C(=O)n2nc(NCCCc3ccccc3)c3cc(N)ccc32)cc(OC)c1OC` as the molecule, how does the growth read?
A: 69.5% (inactive)

Q: How did the growth turn out when `COc1ccc(-c2cc(-c3ccccc3)nc(SCCCC(=O)NO)n2)cc1` was run?
A: -31.2% (active)

Q: `Cc1cc(=O)oc2cc(Oc3nc(Br)cn4c(Br)cnc34)ccc12` was tested. Which growth did it give?
A: 30.8% (inactive)

Q: How did the growth turn out when `Nc1nc(-c2cnccn2)nn1-c1nc2ccccc2s1` was run?
A: 100% (inactive)

— PubChem BioAssay (NCI)
